# Results: the supplement of paper PMC8728848
# The sample as a whole holds a higher share of the strongest signals than the screen did.
# Legend:
# Assay in all cases: glycan array binding signal (z-score within array); higher = stronger binding
# Settings in all cases: glycan notation: IUPAC condensed, linker removed
# [1] = biological target: GlcNAc(a1-4)Gal(b1-4)GalNAc
# Summary of the method: (§1)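 Glycan array data were curated from 3228 arrays in the Consortium for Functional Glycomics database and kept only where the protein sequence was available. Glycan names were converted to IUPAC-condensed notation, and columns mapping to the same glycan were averaged. The binding signal is a within-array Z-score, averaged across arrays of the same protein sequence at different concentrations or buffers and across linkers. Negative Z-scores can be read as non-binding.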
# [2] = biological target: GlcNAc(b1-3)Gal(b1-4)GlcNAc(b1-3)Gal(b1-4)GlcNAc(b1-2)[GlcNAc(b1-3)Gal(b1-4)GlcNAc(b1-3)Gal(b1-4)GlcNAc(b1-6)]Man(a1-6)[GlcNAc(b1-3)Gal(b1-4)GlcNAc(b1-3)Gal(b1-4)GlcNAc(b1-2)Man(a1-3)]Man(b1-4)GlcNAc(b1-4)[Fuc(a1-6)]GlcNAc
# Summary of the method: as §1
# [3] = biological target: Man(a1-2)Man(a1-2)Man(a1-3)Man
# Summary of the method: as §1
# [4] = biological target: Man(a1-2)Man(a1-3)[Man(a1-6)]Man(a1-6)[Man(a1-2)Man(a1-3)]Man(b1-4)GlcNAc(b1-4)GlcNAc
# Summary of the method: as §1
# [5] = biological target: Man(a1-6)Man
# Summary of the method: as §1
# [6] = biological target: Neu5Ac(a2-3)Gal(b1-3)GlcNAc(b1-2)Man
# Summary of the method: as §1
# [7] = biological target: Neu5Ac(a2-3)Gal(b1-3)GlcNAc(b1-2)Man(a1-3)[GlcNAc(b1-4)][Neu5Ac(a2-3)Gal(b1-3)GlcNAc(b1-2)Man(a1-6)]Man(b1-4)GlcNAc(b1-4)GlcNAc
# Summary of the method: as §1
# [8] = biological target: Neu5Ac(a2-3)Gal(b1-3)GlcNAc(b1-6)GalNAc
# Summary of the method: as §1
# [9] = biological target: Neu5Ac(a2-3)Gal(b1-3)GlcNAc6S
# Summary of the method: as §1
# [10] = biological target: Neu5Ac(a2-3)Gal(b1-3)[Neu5Ac(a2-6)]GalNAc
# Summary of the method: as §1
# [11] = biological target: Neu5Ac(a2-3)Gal(b1-3)[Neu5Ac(a2-6)]GlcNAc(b1-3)[Fuc(a1-3)[Gal(b1-4)]GlcNAc(b1-6)]Gal(b1-4)Glc
# Summary of the method: as §1
# [12] = biological target: Neu5Ac(a2-3)Gal(b1-4)Glc
# Summary of the method: as §1
# [13] = biological target: Neu5Ac(a2-3)Gal(b1-4)GlcNAc(b1-2)[Neu5Ac(a2-3)Gal(b1-4)GlcNAc(b1-6)]Man(a1-6)[Neu5Ac(a2-3)Gal(b1-4)GlcNAc(b1-2)Man(a1-3)][GlcNAc(b1-4)]Man(b1-4)GlcNAc(b1-4)GlcNAc
# Summary of the method: as §1
# [14] = biological target: Neu5Ac(a2-3)Gal(b1-4)GlcNAc(b1-3)Gal(b1-4)GlcNAc
# Summary of the method: as §1
# [15] = biological target: Neu5Ac(a2-3)Gal(b1-4)GlcNAc(b1-3)[Neu5Ac(a2-3)Gal(b1-4)GlcNAc(b1-6)]GalNAc
# Summary of the method: as §1
# [16] = biological target: Neu5Ac(a2-3)Gal(b1-4)GlcNAc(b1-6)[Gal(b1-3)]GalNAc
# Summary of the method: as §1
# [17] = biological target: Neu5Ac(a2-6)Gal
# Summary of the method: as §1
# [18] = biological target: Neu5Ac(a2-6)Gal(b1-4)Glc
# Summary of the method: as §1
# [19] = biological target: Neu5Ac(a2-6)Gal(b1-4)GlcNAc
# Summary of the method: as §1
# [20] = biological target: Neu5Ac(a2-6)Gal(b1-4)GlcNAc(b1-2)[Neu5Ac(a2-6)Gal(b1-4)GlcNAc(b1-6)]Man(a1-6)[Neu5Ac(a2-6)Gal(b1-4)GlcNAc(b1-2)Man(a1-3)][GlcNAc(b1-4)]Man(b1-4)GlcNAc(b1-4)GlcNAc
# Summary of the method: as §1
# [21] = biological target: Neu5Ac(a2-6)Gal(b1-4)GlcNAc(b1-3)GalNAc
# Summary of the method: as §1
# [22] = biological target: Neu5Ac(a2-6)GalNAc(b1-4)GlcNAc
# Summary of the method: as §1
# [23] = biological target: Neu5Ac(a2-8)Neu5Ac(a2-3)Gal(b1-4)Glc
# Summary of the method: as §1
# [24] = biological target: Neu5Ac(a2-8)Neu5Ac(a2-3)Gal(b1-4)GlcNAc
# Summary of the method: as §1
# [25] = biological target: Neu5Ac(a2-8)Neu5Ac(a2-8)Neu5Ac(a2-8)Neu5Ac(a2-3)[GalNAc(b1-4)]Gal(b1-4)Glc
# Summary of the method: as §1
# [26] = biological target: Neu5Ac9Ac(a2-3)Gal(b1-3)GlcNAc
# Summary of the method: as §1
# [27] = biological target: Neu5Gc(a2-3)Gal(b1-3)[Fuc(a1-4)]GlcNAc
# Summary of the method: as §1
# [28] = biological target: Neu5Gc(a2-3)Gal(b1-4)GlcNAc(b1-3)Gal(b1-4)GlcNAc(b1-2)Man(a1-3)[Neu5Gc(a2-3)Gal(b1-4)GlcNAc(b1-3)Gal(b1-4)GlcNAc(b1-2)Man(a1-6)]Man(b1-4)GlcNAc(b1-4)GlcNAc
# Summary of the method: as §1
# [29] = biological target: Neu5Gc(a2-6)GalNAc
# Summary of the method: as §1
# [30] = biological target: Neu5Gc(a2-8)Neu5Gc(a2-3)Gal(b1-4)GlcNAc(b1-3)Gal(b1-4)GlcNAc
# Summary of the method: as §1
binder,measurement,setting,value
Arath Fbox LD (Arabidopsis thaliana) (protein) EFSVWLEKASGKRCLMLSAMNLSIIWGDNPQYWQWIPIPESRFEKVAKLRDVCWFEIRGRTNTRVLSPRTRYSAYIVFKGVDKCYGFQNVAIEAAVGVVGQEPSRRLICFSEAIRRGRRNVVKPKQREDGWMEIELGEFFNDGGIMDNDEIEMSALETKQLNRKCGLIIQGIEIRPAKILAAASFLEQKLISEEDLNSAVDHHHHHH,glycan array binding signal (z-score),[1],0.26
same,glycan array binding signal (z-score),[2],0.126
same,glycan array binding signal (z-score),[3],-0.56
same,glycan array binding signal (z-score),[4],-0.337
same,glycan array binding signal (z-score),[5],2.7
same,glycan array binding signal (z-score),[6],2.03
same,glycan array binding signal (z-score),[7],-0.462
same,glycan array binding signal (z-score),[8],-0.64
same,glycan array binding signal (z-score),[9],-0.302
same,glycan array binding signal (z-score),[10],-0.264
same,glycan array binding signal (z-score),[11],-0.662
same,glycan array binding signal (z-score),[12],-0.473
same,glycan array binding signal (z-score),[13],-0.407
same,glycan array binding signal (z-score),[14],-0.587
same,glycan array binding signal (z-score),[15],-0.595
same,glycan array binding signal (z-score),[16],-0.599
same,glycan array binding signal (z-score),[17],2.83
same,glycan array binding signal (z-score),[18],0.791
same,glycan array binding signal (z-score),[19],-0.052
same,glycan array binding signal (z-score),[20],0.015
same,glycan array binding signal (z-score),[21],-0.324
same,glycan array binding signal (z-score),[22],-0.53
same,glycan array binding signal (z-score),[23],-0.516
same,glycan array binding signal (z-score),[24],-0.254
same,glycan array binding signal (z-score),[25],0.508
same,glycan array binding signal (z-score),[26],3.71
same,glycan array binding signal (z-score),[27],-0.502
same,glycan array binding signal (z-score),[28],-0.554
same,glycan array binding signal (z-score),[29],-0.28
same,glycan array binding signal (z-score),[30],-0.404
